Screening data deposited in PubChem BioAssay by The Scripps Research Institute Molecular Screening Center.
LEDGF integ inh – blockers of LEDGF/p75-dependent integrase strand transfer – biochemical, TR-FRET, high throughput, primary screen; TR-FRET IN-LEDGF/p75 DNA integration, Eu/Cy5; AID 743269, 2014; HIV-1 integrase (with human LEDGF/p75); 0.64% of 370,000 active; inhibition, % at 3.7 µM;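 active = inhibition above the screen-wide mean plus 3 SD, cut at about 13% in these data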;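 also: signal is the Cy5 over europium emission ratio at 671 and 618 nm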
MBD2 inh – inhibitors of MBD2 binding to methylated DNA, primary screen, biochemical, TR-FRET, DNA-binding domain, human. inhibition, % at 4.4 µM. MBD2 binding to methylated oligonucleotide. Methyl-CpG-binding domain protein 2 (Homo sapiens), Q9UBB5. 0.31% of 370,000 active; in the data active = inhibition above about 13%
Rin1-Abl PPI inh – inhibitors of Rin1-Abl protein binding, primary screen, biochemical, TR-FRET; 0.4% of 360,000 active; inhibition, % at 7.35 µM; AID 588664, 2011; in the data active = inhibition above about 5%, passing the limit was not always enough
TCR-CD3 inh – inhibitors of human TCR-CD3 interaction, primary screen, biochemical, fluorescence, TAMRA-labeled TCR probe | T-cell receptor (TCR) | inhibition, % at 9.4 µM | 0.37% of 360,000 active; in the data active = inhibition above about 19%;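 also: recombinant mutant TCR 2C K166C tagged with TAMRA read by polarization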
UHRF1 binding – UHRF1 methylated DNA binding inhibitors, primary screen, counter-screen for MBD2 inhibitor project, biochemical, TR-FRET, human UHRF1, single concentration; inhibition, % at 4.4 µM; 0.75% of 370,000 active; E3 ubiquitin-protein ligase UHRF1 (Homo sapiens), Q96T88; UHRF1 binding to methylated oligo; in the data active = inhibition above about 21%;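 also: UHRF1 SRA domain binding a hemimethylated CpG hairpin DNA probe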
Rin1-Abl confirm – Rin1-Abl binding inhibitor retest, confirmation, biochemical, TR-FRET | shares compounds with Rin1-Abl PPI inh | purified proteins | inhibition, % at 7.35 µM | 49% of 1,300 active
GFP quench – GFP fluorescence inhibitors and quenchers, artefact control for Rin1-Abl interaction inhibitor project, biochemical. shares compounds with Rin1-Abl PPI inh. inhibitors/quenchers counterscreen. inhibition, % at 6.75 µM. 8.5% of 1,300 active;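 also: ABL1-eGFP fusion protein alone without its partner RIN1-SBP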
GFP quench DR – GFP fluorescence inhibitors and quenchers, dose response, artefact control for Rin1-Abl interaction inhibitor project, biochemical; shares compounds with Rin1-Abl PPI inh; IC50, µM; GFP fluorescence interference/quenching counterscreen; 230 tested, under 10 active; call rule not given here;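 also: ABL1-eGFP fusion protein alone without its RIN1 binding partner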
Numbers stand for hits. In the library only some 2% were active in any assay of this set; here they are far more common. Rule as the data show it, unless noted: active = inhibition above about 6.5%; inactive = the rest.

For CCCC(C)NC(=O)CN(Cc1ccco1)S(=O)(=O)c1ccccc1 (stereo not drawn) the results were LEDGF integ inh inactive, MBD2 inh inactive, Rin1-Abl PPI inh inactive, TCR-CD3 inh inactive and UHRF1 binding inactive.
Screening CCCn1nc(C(=O)N(C)CC(=O)Nc2ccc(OCC)c(OCC)c2)c2ccccc2c1=O returned LEDGF integ inh inactive, MBD2 inh inactive, Rin1-Abl PPI inh 21, TCR-CD3 inh inactive, UHRF1 binding inactive, Rin1-Abl confirm 34, GFP quench inactive and GFP quench DR inactive.
`O=C(CN1CCN(c2ccc(F)cc2)CC1)Nc1nccs1` gave LEDGF integ inh inactive, MBD2 inh inactive, Rin1-Abl PPI inh inactive, TCR-CD3 inh inactive and UHRF1 binding inactive.
Screening COc1ccc(CN2[C@@H](CC(C)=O)c3cc(C(F)(F)F)ccc3S2(=O)=O)cc1 returned LEDGF integ inh inactive, MBD2 inh inactive, Rin1-Abl PPI inh inactive, TCR-CD3 inh inactive and UHRF1 binding inactive.
`O=S(=O)(c1ccc(Br)cc1Cl)N1CCN(CCO)CC1` gave LEDGF integ inh inactive, MBD2 inh inactive, Rin1-Abl PPI inh inactive, TCR-CD3 inh inactive and UHRF1 binding inactive.
Cc1ccc(NC(=O)CCCCCC2NC(=O)NC2C)cc1 (stereo not drawn) was read as Rin1-Abl PPI inh 88, Rin1-Abl confirm 91, GFP quench inactive and GFP quench DR inactive.
`O=C1CC(Cc2ccccc2)C(=O)N1CCc1ccc2c(c1)OCO2` (stereo not drawn) gave LEDGF integ inh inactive, MBD2 inh inactive, Rin1-Abl PPI inh inactive, TCR-CD3 inh inactive and UHRF1 binding inactive.
For OCC[C@@H]1C[C@@H](O)[C@H](O)[C@@]2(Cc3ccccc3CO2)O1 the results were LEDGF integ inh inactive, MBD2 inh inactive, Rin1-Abl PPI inh 8.9, TCR-CD3 inh inactive, UHRF1 binding inactive, Rin1-Abl confirm inactive and GFP quench inactive.
For Cc1cc(Oc2ccc(=O)n(C)n2)nc(SCCOc2ccccc2)n1 the results were LEDGF integ inh inactive, MBD2 inh inactive, Rin1-Abl PPI inh 33, TCR-CD3 inh inactive, UHRF1 binding inactive, Rin1-Abl confirm inactive and GFP quench inactive.
Screening CCOc1ccc(S(=O)(=O)N2CCOCC2)cc1NC(=O)CN1C(=O)NC(C)(c2ccccc2)C1=O (stereo not drawn) returned LEDGF integ inh inactive, MBD2 inh inactive, Rin1-Abl PPI inh inactive, TCR-CD3 inh inactive and UHRF1 binding inactive.
CCCCNc1ccc2c(c1)OC[C@H](CC(C)C)NS2(=O)=O was read as LEDGF integ inh inactive, MBD2 inh inactive, TCR-CD3 inh inactive and UHRF1 binding inactive.
Screening COc1ccc(CCNC(=O)c2c(N)no[n+]2[O-])cc1OC returned LEDGF integ inh inactive, MBD2 inh inactive, Rin1-Abl PPI inh 6.6, TCR-CD3 inh inactive, UHRF1 binding inactive, Rin1-Abl confirm inactive and GFP quench inactive.
Screening O=C(Nc1ccn(C2CCC(CO)O2)c(=O)n1)c1ccccc1 (stereo not drawn) returned LEDGF integ inh inactive, MBD2 inh inactive, Rin1-Abl PPI inh 65, TCR-CD3 inh inactive, UHRF1 binding inactive, Rin1-Abl confirm 56 and GFP quench inactive.
CC(C)OCCCNC(=O)C(=O)NCCCOC(C)C was read as LEDGF integ inh inactive, MBD2 inh inactive, Rin1-Abl PPI inh inactive, TCR-CD3 inh inactive and UHRF1 binding inactive.
